This passage reports growth inhibition results from PubChem BioAssay (NCI).

A short description of experiment [1]: NCI Yeast Anticancer Drug Screen. Data for the rad50 strain (AID 155).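 Further: 0% = growth of vehicle-only cultures of the same strain.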 Conditions: S. cerevisiae rad50 strain growth inhibition; at 50.0 µM; active compounds read high. The essentials: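 Compounds were tested on a yeast strain with an engineered DNA damage repair alteration; the reported value is growth inhibition normalised to vehicle treatment.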
A short description of experiment [2]: NCI Yeast Anticancer Drug Screen. Data for the mec2-1 strain (AID 157). Conditions: S. cerevisiae mec2-1 strain, at 50.0 µM, active compounds read high. An outline of the steps: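 Growth inhibition is read against vehicle-treated controls after compound exposure of the mec2-1 yeast strain, which is defective in DNA damage repair or cell cycle control.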
Experiment [3] is described as follows: NCI Yeast Anticancer Drug Screen. Data for the sgs1 mgt1 strain (AID 161).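 Further: 0% = growth of cultures given vehicle only.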 The settings on record: S. cerevisiae sgs1 mgt1 strain, at 50.0 µM, active compounds read high. The essentials:
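Growth of a repair-deficient yeast mutant was monitored after compound treatment and expressed as inhibition relative to vehicle-treated cultures.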

The nature of experiment [4]: NCI Yeast Anticancer Drug Screen. Data for the cln2 rad14 strain (AID 165).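 Further: 0% = growth equal to vehicle treated cultures.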 Conditions: S. cerevisiae cln2 rad14 strain, at 50.0 µM, active compounds read high. An outline of the steps: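 Growth inhibition, relative to vehicle-treated controls, is the read-out. The test organism is a yeast strain with defined genetic alterations, cln2 rad14.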
The nature of experiment [5]: NCI Yeast Anticancer Drug Screen. Data for the bub3 strain (AID 167). Conditions: S. cerevisiae bub3 mutant strain, at 50.0 µM, active compounds read high. An outline of the steps:
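Growth of a checkpoint-deficient yeast mutant is measured after compound exposure. Values represent inhibition relative to vehicle.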

Experiment [6] is described as follows: NCI Yeast Anticancer Drug Screen. Data for the mlh1 rad18 strain (AID 175). The settings on record: S. cerevisiae mlh1 rad18 strain growth inhibition; at 50.0 µM; active compounds read high. The essentials:
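Cells of a genetically altered yeast strain, deficient in DNA damage repair, were treated with compound. Their growth was then compared with that of vehicle-treated cultures to give inhibition.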

This is part of a sample that, as a whole, favours compounds with a hit. Of some 79,000 tested, about 15% had one in any assay. Values without a mark were called inactive. Activity calls are given as the source filed them. No stated cut-off is given here; in the data, active means growth inhibition above about 70%; inactive means the rest. Where a SMILES comes first, the peptide text is derived from it. The star is where a group is joined. Cbz = O=C(OCc1ccccc1)*

For the compound `CCC(C)(C)c1ccccc1`, the growth inhibition in experiment [1] is 13.2%; in experiment [2] it was 6%; in experiment [3], 20%; in experiment [4], 10.9%; in experiment [5] it was 8.95%; in experiment [6], 15.3%.

`Nc1ncnc2c1c1cncnc1n2C1OC(CO)C(O)C1O` (stereo not given): the growth inhibition in experiment [1] is 9.55%; in experiment [2], -4.75%; in experiment [3], -9.55%; in experiment [4], 16.1%; in experiment [5], 7.45%; in experiment [6], 17.1%.

For `C[N+](C)(CCNc1ccc(NCC[N+](C)(C)Cc2ccc([N+](=O)[O-])cc2)c2c1C(=O)c1c(O)ccc(O)c1C2=O)Cc1ccc([N+](=O)[O-])cc1`, the growth inhibition in experiment [1] was 72.2% (active); in experiment [2], 84.6% (active); in experiment [3], 77.9% (active); in experiment [4] it was 78.1% (active); in experiment [5], 76.7% (active); in experiment [6] it was 76.8% (active).

In the case of `CC1=C(C)C(N(C)C)CS(=O)(=O)O1` (stereo not given), the growth inhibition in experiment [1] was 6.35%; in experiment [2] it was -18.4%; in experiment [3], -0.7%; in experiment [4], -47%; in experiment [5] it was -11.2%; in experiment [6], -7.9%.

In the case of `N#CC(CCc1ccc([N+](=O)[O-])cc1)(CCc1ccc([N+](=O)[O-])cc1)C(N)=O`, the growth inhibition was 38.4% in experiment [1]; 19.4% in experiment [2]; 35.9% in experiment [3]; -14.2% in experiment [4]; 24.9% in experiment [5]; 49.2% in experiment [6].

For `O=C(Nc1ccccc1)Nc1ccc2ccccc2c1`, the growth inhibition in experiment [1] is -7.75%; in experiment [2], -0.2%; in experiment [3], 2.1%; in experiment [4], -22.2%; in experiment [5], 12.9%; in experiment [6], -10.9%.

`CC[C@@]1(O)C[C@H](OC2CC(N(C)C)C(OC3CC(O)C(OC4CC(O)C(O)C(C)O4)C(C)O3)C(C)O2)c2c(cc3c(c2O)C(=O)c2c(O)ccc(O)c2C3=O)[C@H]1C(=O)OC` (stereo not given in full): the growth inhibition in experiment [1] is -25.1%; in experiment [2], -14.8%; in experiment [3], -35%; in experiment [4], 4.3%; in experiment [5], 1.95%; in experiment [6], 7.45%.

Consider `Nc1ncnc2c1ncn2CCOCC(O)CO` (stereo not given), for which the growth inhibition in experiment [1] is -0.75%; in experiment [2], -4.3%; in experiment [3], -5.95%; in experiment [4], -15.4%; in experiment [5], -7.7%; in experiment [6], -19.9%.

As to `O=C1/C=C2/C=CC=CN2C(=O)/C=C2/C=CC=CN12`, the growth inhibition in experiment [1] is -1.6%; in experiment [2] it was -15.3%; in experiment [3] it was -15%; in experiment [4], 1.65%; in experiment [5] it was 0.95%; in experiment [6], -11.9%.

As for `CCOc1ccccc1C(=O)O`, the growth inhibition in experiment [1] is 13.2%; in experiment [2], 6%; in experiment [3] it was 14.2%; in experiment [4], 11.4%; in experiment [5] it was -12.1%; in experiment [6], 11.4%.

For the compound `O=P(c1ccccc1)(c1ccccc1)C(O)c1cccs1` (stereo not given), the growth inhibition is 12.8% in experiment [1]; 2% in experiment [2]; 17.6% in experiment [3]; 15.5% in experiment [4]; 24.9% in experiment [5]; 18.8% in experiment [6].

Take `COC(=O)C1OC(O[C@H]2CC[C@]3(C)[C@H]4CC=C5[C@@H]6CC(C)(C)CC[C@]6(C(=O)OC6OCC(O)C(O)C6OC6OC(C)C(OC7OCC(O)C(O)C7O)C(OC7OCC(O)(CO)C7O)C6O)[C@H](O)C[C@@]5(C)[C@]4(C)CC[C@H]3C2(C)C)C(O)C(O)C1O` (stereo not given in full): the growth inhibition in experiment [1] was 16.1%; in experiment [2], -10.3%; in experiment [3] it was -6.1%; in experiment [4], 34.6%; in experiment [5] it was 13.6%; in experiment [6] it was 10.3%.

Consider `O=C1C(=Nc2ccc(Cl)nc2)CC(c2ccccc2)N1c1ccc(Cl)nc1` (stereo not given), for which the growth inhibition in experiment [1] is 7.9%; in experiment [2], 9.25%; in experiment [3], 16.1%; in experiment [4], 22.4%; in experiment [5], 3%; in experiment [6], -4%.

In the case of `O=[N+]([O-])c1ccc(Nc2ccccc2)c2nonc12`, the growth inhibition in experiment [1] was -22.2%; in experiment [2], 4.45%; in experiment [3], -0.1%; in experiment [4], 26.4%; in experiment [5] it was 13.8%; in experiment [6], 29.4%.

In the case of `NS(=O)(=O)c1ccc(N=Nc2nc3[nH]c(=O)[nH]c(=O)c3[nH]2)cc1`, the growth inhibition is 22.3% in experiment [1]; -9.2% in experiment [2]; 3.05% in experiment [3]; -4.85% in experiment [4]; -7.2% in experiment [5]; 18.6% in experiment [6].

As to `O=C(O)C(CO)NC(=O)C1CCCN1C(=O)OCc1ccccc1` (stereo not drawn) (Cbz-Pro-Ser-OH; configuration not given here), the growth inhibition in experiment [1] was -1.95%; in experiment [2] it was -17.8%; in experiment [3], -5.7%; in experiment [4], -1%; in experiment [5] it was -4.75%; in experiment [6] it was -18%.

Regarding `COc1cc(/C=C(\C#N)c2ccccn2)cc(Br)c1O`, the growth inhibition in experiment [1] was -7.35%; in experiment [2], 5.15%; in experiment [3], -3.9%; in experiment [4] it was 17.2%; in experiment [5] it was 25.8%; in experiment [6], -21.6%.

As to `CCCCCP(=O)(CCCCC)C1CCCC1`, the growth inhibition was -0.6% in experiment [1]; 11.2% in experiment [2]; -2.3% in experiment [3]; 1.75% in experiment [4]; 49.1% in experiment [5]; -0.65% in experiment [6].

On to `Cc1cc2c(cc1[N+](=O)[O-])OCCO2`, for which the growth inhibition in experiment [1] was 11.3%; in experiment [2], 3.9%; in experiment [3], 4.55%; in experiment [4] it was -15.5%; in experiment [5] it was -3.25%; in experiment [6] it was 8.55%.

Turning to `c1cc2[nH]snc2c2cncc12`, the growth inhibition in experiment [1] was 12.5%; in experiment [2], 9.2%; in experiment [3], 0.25%; in experiment [4], -19.1%; in experiment [5], -24.1%; in experiment [6], 6.6%.
